Results filed as inconclusive are left out. Calls of active or inactive are those of the source. Unless noted, calls follow the shape of the dose curve; as a rule, active = well fitted curve in either direction with a large enough effect (not every such curve was filed as active); inconclusive = small, poorly fitted or top-dose-only effect, or another doubt; inactive = flat fitted curve, though single readings scatter.
How the values were obtained:
[1] = molecular target: Lysosomal acid glucosylceramidase (Homo sapiens) (UniProt P04062); test: Glucocerebrosidase-p2 (AID 348; in the data active = potency below about 10 µM; also: potency is read from the fitted curve at half-maximal effect); conditions: purified GBA, blue fluorogenic substrate, 40 min
Outline: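 Normal human glucocerebrosidase (0.2 nM) with blue fluorogenic substrate (80 uM final) in citrate/phosphate pH 5.9 with 10mM sodium taurocholate, 0.01% tween-20; 40 min RT, NaOH/glycine stop; fluorescence Ex 365/Em 440; AC50 from a titration from 0.6 nM upwards.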

[2] = molecular target: Glucocorticoid receptor (Homo sapiens) (UniProt P04150); test: GR-GFP Redistribution (AID 450;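 active = compounds whose dose series gives a full or clear partial fitted curve of increased nuclear translocation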; also: potency is read from the fitted curve at half-maximal effect); conditions: U2OS GR-GFP nuclear translocation, laser cytometry, 2 h
[3] = molecular target: Glucocorticoid receptor (Homo sapiens) (UniProt P04150); test: GR-EFC Redistribution (AID 451; calls by dose curve; also: potency is read from the fitted curve at half-maximal effect); conditions: CHO-K1 GR-EFC translocation, beta-gal luminescence, 2 h
Outline: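 CHO-K1 cells expressing nuclear EA and GR-ED fragments of b-gal; compounds titrated up to 46 uM final, 2 h at 37 C. GR nuclear translocation read as complemented b-gal luminescence after 1 h RT detection.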

[4] = molecular target: Mitogen-activated protein kinase 10 (Mus musculus) (UniProt Q61831); test: JNK3 AlphaScreen Assay (AID 530); conditions: JNK3 lysate, c-Jun phosphorylation; series mostly up to 57.1 µM;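 also: kinase came from lysate of stimulated human HepG2 cells; signal reports phosphorylation of biotinylated GST-cJun 1-79 at Ser73 with 10 µM ATP; % is scaled to controls: 0 for no effect and ±100 for the full control effect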
Outline: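 HepG2 lysate (IL-1b/TNFa pre-activated) + biotin-GST-cJun 1-79 + anti-pSer73 cJun; cpd titration, 15 min RT; ATP 10 uM start; Tris pH 7.6, MgCl2, DTT, vanadate; beads in EDTA buffer; AlphaScreen.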

[5] = molecular target: 3',5'-cyclic-AMP phosphodiesterase 4B (Homo sapiens) (UniProt Q07343); test: qHTS Assay for Inhibitors of PDE-IV (AID 607; active = well fitted activation curve with a large enough effect in the main read-out, with a control signal flat, not every such curve was filed as active; also: % of control where 0% means no effect); conditions: HEK293 ACTOne CNG channel cells, membrane potential fluorescence; series mostly up to 22.9 µM
Outline: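 The readout is membrane depolarisation from a cAMP-sensing CNG channel, detected with a potential dye at ex 535/em 590. Cells were HEK293-derived (endogenous PDE-IV) at 1000 cells/well, titrated up to 22.9 uM final.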

[6] = molecular target: Cytochrome P450 2D6 (Homo sapiens) (UniProt P10635); test: qHTS Assay for Inhibitors and Substrates of Cytochrome P450 2D6 (AID 891; active = well fitted curve in the direction sought with a large enough effect; an effect the other way counts as inactive or inconclusive; also: potency is read from the fitted curve at half-maximal effect; nearly all actives have a fitted effect of over 60% in size); conditions: recombinant CYP2D6, luciferin-ME EGE luminescence; series mostly up to 11.4 µM
Outline: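 Luminescent read-out of luciferin formed by 5 nM human CYP2D6 demethylating 30 uM Luciferin-ME EGE (Km level) over 60 min at room temperature after NADPH regeneration addition. Data normalized to full inhibition by 1.43 uM quinidine.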

[7] = AP1 Signaling Pathway (AID 357); conditions: ME-180 AP-1-bla reporter, EGF-induced, beta-lactamase ratio, 5 h; at 7.69 µM (top of the series) unless noted;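 also: ME-180 reporter cells stimulated with EGF at its EC50 level; % is scaled to controls: 0 for no effect and ±100 for the full control effect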
Outline: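 Cells are seeded overnight, exposed to compound titrations and an EC50 level of EGF for 5 hours at 37 °C, then loaded with CCF4 dye for 2.5 hours. Beta-lactamase activity under the AP-1 element is read as a blue/green ratio.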

[8] = Stat Signaling Pathway (AID 446); conditions: ME-180 (cervical carcinoma) SIE beta-lactamase reporter, IL-6 stimulated, 5 h; at 7.69 µM (top of the series) unless noted;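 also: ME-180 cervical cancer cells given 40 pM IL-6 alongside compound; SIE-controlled beta-lactamase reporter measured as 460/530 nm FRET emission ratio; % is scaled to controls: 0 for no effect and ±100 for the full control effect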
Outline: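 Emission at 460 and 530 nm (excitation 405 nm) reports SIE-controlled beta-lactamase in ME-180 cells. Cells received compound with 40 pM IL-6 for 5 hrs at 37 C; data scaled between 300 pM IL-6 and 125 nM JAK-inhibitor controls.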

[9] = molecular target: Cytochrome P450 1A2 (Homo sapiens) (UniProt P05177); test: p450-cyp1a2 (AID 410; calls by dose curve;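 also: -100% = full effect of reference inhibitor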); conditions: recombinant CYP1A2, luciferin-ME demethylation, luminescence; series mostly up to 11.4 µM
Outline: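 Read-out is luminescence from luciferin produced by CYP1A2 demethylation of Luciferin-ME (100uM, at Km). Detection reagent stopped the 60 min NADPH-dependent reaction; signals were normalized to 57 uM furafylline.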

[10] = NFAT Signaling Pathway (AID 444); conditions: Jurkat NFAT-bla M1, carbachol, beta-lactamase ratio, 5 h; at 7.69 µM (top of the series) unless noted;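 also: carbachol stimulus at about its EC50 of 1 µM final; % is scaled to controls: 0 for no effect and ±100 for the full control effect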
Outline: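 Jurkat cells with NFAT-driven β-lactamase reporter and co-expressed M1 receptor, stimulated with carbachol (final 1 uM, ~EC50), compound titration, 5 h at 37 °C. CCF4 loaded 1 h at RT; 460/530 nm ratio gave %activity and AC50.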

[11] = molecular target: Guanine nucleotide-binding protein G(i) subunit alpha-1 (Homo sapiens) (UniProt P63096); test: qHTS Assay for Inhibitors of RGS12 GoLoco Motif Activity (Green Fluorophore) (AID 879; active = well fitted curve in the direction sought with a large enough effect; an effect the other way counts as inactive or inconclusive;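 also: 0% = labeled peptide with Gαi1 and full inhibition = labeled peptide alone without protein; negative values mean loss of peptide binding seen as reduced polarization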); conditions: Galphai1/FITC-RGS12 GoLoco peptide, fluorescence polarization; series mostly up to 57.1 µM
Outline: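 A drop in FITC polarization marked displacement of the FITC-tagged RGS12 GoLoco peptide (10 nM) from Gαi1 (50 nM). Compounds were incubated 10 min at room temperature in Tris pH 7.5 buffer containing 150 mM NaCl, 0.1 mM GDP and 0.05% NP40; unlabeled peptide titration served as control.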

[12] = molecular target: Cytochrome P450 2C9 (Homo sapiens) (UniProt P11712); test: qHTS Assay for Inhibitors and Substrates of Cytochrome P450 2C9 (AID 883; active = well fitted curve in the direction sought with a large enough effect; an effect the other way counts as inactive or inconclusive; also: % is scaled to controls: 0 for no effect and ±100 for the full control effect; nearly all actives have a fitted effect of over 60% in size); conditions: recombinant CYP2C9, luciferin-H luminescence, 60 min; series mostly up to 57.1 µM
Outline: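 10nM CYP2C9 + 100uM Luciferin-H (=KM), 25mM KPO4; cpd 10 min 37C; NADPH regen, 60 min 37C; stop/detect with P450 Glo-Buffer 20 min; luminescence. Norm. to 57uM sulphaphenazole as full inhibition.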

[13] = qHTS Assay for Identification of Small Molecule Agonists for Thrombopoietin (TPO) Signaling Pathway (AID 917; active = well fitted curve in the direction sought with a large enough effect; an effect the other way counts as inactive or inconclusive; also: % is scaled to controls: 0 for no effect and ±100 for the full control effect); conditions: TPO signaling pathway reporter cells, agonist qHTS; series mostly up to 38.5 µM
Outline: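 Luciferase reporter (Glycoprotein IIb promoter) in IL-3-deprived Ba/F3 cells carrying human TPO receptor; compounds co-added with 26 pM TPO, incubated 24 h, 37 C. Steadylite luminescence measured after 10 min.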

[14] = molecular target: Muscarinic acetylcholine receptor M1 (Rattus norvegicus) (UniProt P08482); test: qHTS Assay for Antagonists of Acetylcholine Muscarinic M1 Receptor: Measurement of IP-One Response (AID 944; active = well fitted curve in the direction sought with a large enough effect; an effect the other way counts as inactive or inconclusive; also: nearly all actives have a fitted effect of over 75% in size); conditions: CHO-M1 cells, IP-One HTRF, antagonist mode; series mostly up to 46.1 µM
Outline: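 Antagonism was measured as loss of carbachol-driven (EC80) IP1 accumulation in CHO cells carrying rat M1, using a homogeneous IP-One TR-FRET kit read at 620 and 665 nm.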

[15] = molecular target: Pyruvate kinase (Leishmania mexicana) (UniProt Q27686); test: qHTS Validation Assay for Inhibitors of Leishmania Mexicana Pyruvate Kinase (AID 945; active = well fitted curve in the direction sought with a large enough effect; an effect the other way counts as inactive or inconclusive;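 also: 0% = DMSO only neutral control wells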); conditions: purified L. mexicana pyruvate kinase, enzyme activity, E451W mutant enzyme; series mostly up to 57.5 µM
Outline: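 Pyruvate kinase activity of E451W LmPYK (0.2 nM) was followed as ATP output after 1 h at room temperature with 0.5 mM PEP and 0.1 mM ADP, detected by PKLight luminescence.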

[16] = molecular target: Pyruvate kinase PKM (Homo sapiens) (UniProt P14618); test: qHTS Assay for Activators of Human Muscle Pyruvate Kinase (AID 954; active = well fitted curve in the direction sought with a large enough effect, not every such curve was filed as active;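 also: 0% = uninhibited enzyme and -100% = no enzyme or full thiadiazolimine inhibition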); conditions: purified human muscle pyruvate kinase, luciferase-coupled luminescence, 1 h; series mostly up to 57.5 µM
Outline: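 PKM2, human, >95% pure, 0.1 nM; PEP 0.5 mM (Km), ADP 0.1 mM; 50 mM imidazole pH 7.2, 50 mM KCl, 0.01% Tween 20, 0.05% BSA; 1 h RT; luciferase luminescence readout.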

[17] = molecular target: Cytochrome P450 3A4 (Homo sapiens) (UniProt P08684); test: qHTS Assay for Inhibitors and Substrates of Cytochrome P450 3A4 (AID 884; active = well fitted curve in the direction sought with a large enough effect; an effect the other way counts as inactive or inconclusive; also: potency is read from the fitted curve at half-maximal effect; nearly all actives have a fitted effect of over 50% in size); conditions: recombinant CYP3A4, Luciferin-PPXE luminescence; series mostly up to 57.1 µM
Outline: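 Luminescent readout of luciferin produced by CYP3A4 (20 nM) dealkylation of Luciferin-PPXE, 25 uM (its KM). NADPH-driven reaction ran 60 min at RT after 10 min compound preincubation; data scaled to 57 uM ketoconazole as 100% inhibition.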

[18] = molecular target: Cytochrome P450 3A4 (Homo sapiens) (UniProt P08684); test: qHTS Assay for Activators of Cytochrome P450 3A4 (AID 885; active = well fitted curve in the direction sought with a large enough effect; an effect the other way counts as inactive or inconclusive; also: nearly all actives have a fitted effect of over 65% in size); conditions: recombinant CYP3A4, Luciferin-PPXE luminescence, 60 min; series mostly up to 57.1 µM
Outline: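 Activators are scored by enhanced luminescence from CYP3A4 conversion of luciferin-PPXE (25uM, equal to KM) to luciferin, after 60 min at RT with an NADPH-regenerating system.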

[19] = molecular target: Cytochrome P450 2C19 (Homo sapiens) (UniProt P33261); test: qHTS Assay for Inhibitors and Substrates of Cytochrome P450 2C19 (AID 899; active = well fitted curve in the direction sought with a large enough effect; an effect the other way counts as inactive or inconclusive; also: potency is read from the fitted curve at half-maximal effect; nearly all actives have a fitted effect of over 60% in size); conditions: recombinant CYP2C19, luciferin-H EGE luminescence; series mostly up to 11.4 µM
Outline: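 Luminescent read-out of luciferin formed from Luciferin-H EGE (10uM, equal to KM). Enzyme 5nM in 50mM KPO4; compound added, 10 min at 37C, then NADPH regenerating system for 60 min at 37C. Full inhibition defined by 57uM ketoconazole.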

3',5'-cyclic-AMP phosphodiesterase 4B (Homo sapiens), sequence (Q07343 whole entry, looked up): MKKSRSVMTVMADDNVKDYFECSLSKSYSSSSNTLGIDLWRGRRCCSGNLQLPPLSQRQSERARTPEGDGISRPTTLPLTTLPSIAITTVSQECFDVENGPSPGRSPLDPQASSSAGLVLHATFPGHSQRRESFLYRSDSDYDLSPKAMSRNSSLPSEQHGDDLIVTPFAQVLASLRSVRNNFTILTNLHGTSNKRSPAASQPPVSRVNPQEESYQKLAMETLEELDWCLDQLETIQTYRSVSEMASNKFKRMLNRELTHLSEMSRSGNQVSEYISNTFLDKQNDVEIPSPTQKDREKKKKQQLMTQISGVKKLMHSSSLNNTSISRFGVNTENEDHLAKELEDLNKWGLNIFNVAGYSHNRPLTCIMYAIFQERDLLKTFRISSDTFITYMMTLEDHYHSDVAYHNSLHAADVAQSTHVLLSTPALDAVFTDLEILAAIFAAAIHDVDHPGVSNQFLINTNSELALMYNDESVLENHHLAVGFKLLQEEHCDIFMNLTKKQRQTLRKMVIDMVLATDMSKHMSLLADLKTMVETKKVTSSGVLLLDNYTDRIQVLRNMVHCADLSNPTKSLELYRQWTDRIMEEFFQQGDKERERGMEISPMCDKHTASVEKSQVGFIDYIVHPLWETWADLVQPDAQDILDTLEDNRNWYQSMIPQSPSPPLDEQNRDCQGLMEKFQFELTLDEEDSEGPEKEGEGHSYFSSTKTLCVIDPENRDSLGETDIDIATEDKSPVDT
Cytochrome P450 3A4 (Homo sapiens), sequence (P08684 whole entry, looked up): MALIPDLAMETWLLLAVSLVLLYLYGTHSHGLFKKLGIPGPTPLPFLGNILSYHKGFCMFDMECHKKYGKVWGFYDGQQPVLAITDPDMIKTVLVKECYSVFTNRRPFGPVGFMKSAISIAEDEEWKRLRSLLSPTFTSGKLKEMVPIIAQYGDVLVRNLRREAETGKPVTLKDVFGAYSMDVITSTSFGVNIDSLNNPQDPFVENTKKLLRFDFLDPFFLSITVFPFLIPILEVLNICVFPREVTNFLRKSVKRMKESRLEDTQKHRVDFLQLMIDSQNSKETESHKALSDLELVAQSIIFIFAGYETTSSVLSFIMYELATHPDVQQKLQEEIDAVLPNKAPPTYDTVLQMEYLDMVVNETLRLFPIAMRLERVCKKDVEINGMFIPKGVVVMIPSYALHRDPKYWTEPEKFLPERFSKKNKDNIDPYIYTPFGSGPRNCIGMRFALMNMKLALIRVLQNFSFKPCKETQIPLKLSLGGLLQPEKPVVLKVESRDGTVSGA
Lysosomal acid glucosylceramidase (Homo sapiens), sequence (P04062 whole entry, looked up): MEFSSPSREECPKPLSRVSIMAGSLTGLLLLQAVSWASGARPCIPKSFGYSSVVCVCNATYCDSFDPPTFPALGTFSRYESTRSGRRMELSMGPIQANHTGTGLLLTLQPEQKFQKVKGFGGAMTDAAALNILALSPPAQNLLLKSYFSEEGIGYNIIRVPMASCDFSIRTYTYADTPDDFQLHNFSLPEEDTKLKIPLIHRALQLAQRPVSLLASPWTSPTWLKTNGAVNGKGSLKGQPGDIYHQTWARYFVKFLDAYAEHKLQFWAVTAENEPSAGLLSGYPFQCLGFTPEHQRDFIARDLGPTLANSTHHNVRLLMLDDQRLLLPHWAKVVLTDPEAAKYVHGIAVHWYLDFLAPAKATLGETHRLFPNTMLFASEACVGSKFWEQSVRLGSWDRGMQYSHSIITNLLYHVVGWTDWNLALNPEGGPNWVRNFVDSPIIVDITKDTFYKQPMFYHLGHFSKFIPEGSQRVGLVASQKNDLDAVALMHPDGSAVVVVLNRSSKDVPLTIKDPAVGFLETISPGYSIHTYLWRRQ
Glucocorticoid receptor (Homo sapiens), sequence (P04150 whole entry, looked up, the tested form may be a part): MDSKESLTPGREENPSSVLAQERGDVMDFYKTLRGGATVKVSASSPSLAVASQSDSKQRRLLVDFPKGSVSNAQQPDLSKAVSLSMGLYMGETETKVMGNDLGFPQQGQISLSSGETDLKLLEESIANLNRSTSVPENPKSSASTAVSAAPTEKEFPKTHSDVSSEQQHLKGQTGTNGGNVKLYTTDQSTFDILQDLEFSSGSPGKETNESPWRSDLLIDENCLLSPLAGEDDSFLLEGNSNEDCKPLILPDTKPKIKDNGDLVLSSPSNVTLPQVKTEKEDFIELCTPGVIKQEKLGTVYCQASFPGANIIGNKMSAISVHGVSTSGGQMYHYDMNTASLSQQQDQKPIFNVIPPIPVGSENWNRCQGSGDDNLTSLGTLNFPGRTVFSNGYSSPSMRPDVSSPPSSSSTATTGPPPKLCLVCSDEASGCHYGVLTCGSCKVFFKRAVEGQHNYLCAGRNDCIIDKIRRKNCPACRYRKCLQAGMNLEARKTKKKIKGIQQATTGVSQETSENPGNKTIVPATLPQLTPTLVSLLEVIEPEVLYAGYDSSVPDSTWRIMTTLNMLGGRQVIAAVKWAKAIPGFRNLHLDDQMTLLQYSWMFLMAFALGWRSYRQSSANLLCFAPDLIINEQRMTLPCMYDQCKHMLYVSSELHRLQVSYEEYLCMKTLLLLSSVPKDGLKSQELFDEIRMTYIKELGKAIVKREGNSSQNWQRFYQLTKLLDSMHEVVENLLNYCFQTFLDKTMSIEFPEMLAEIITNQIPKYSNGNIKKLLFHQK
Cytochrome P450 2D6 (Homo sapiens), sequence (P10635 whole entry, looked up): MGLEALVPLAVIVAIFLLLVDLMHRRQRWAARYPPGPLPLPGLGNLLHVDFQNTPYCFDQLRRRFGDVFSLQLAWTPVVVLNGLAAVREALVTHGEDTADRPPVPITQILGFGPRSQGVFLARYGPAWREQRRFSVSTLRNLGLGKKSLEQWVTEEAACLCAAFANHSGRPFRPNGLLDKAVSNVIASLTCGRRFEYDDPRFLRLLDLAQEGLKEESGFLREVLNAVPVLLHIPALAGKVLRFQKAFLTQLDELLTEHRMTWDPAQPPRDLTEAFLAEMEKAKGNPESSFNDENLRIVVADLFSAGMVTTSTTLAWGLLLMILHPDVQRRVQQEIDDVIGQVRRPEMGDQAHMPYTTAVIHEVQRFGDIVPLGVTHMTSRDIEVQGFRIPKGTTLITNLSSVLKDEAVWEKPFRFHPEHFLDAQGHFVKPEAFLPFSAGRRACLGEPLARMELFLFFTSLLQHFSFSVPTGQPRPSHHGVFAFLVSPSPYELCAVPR
Guanine nucleotide-binding protein G(i) subunit alpha-1 (Homo sapiens), sequence (P63096 whole entry, looked up): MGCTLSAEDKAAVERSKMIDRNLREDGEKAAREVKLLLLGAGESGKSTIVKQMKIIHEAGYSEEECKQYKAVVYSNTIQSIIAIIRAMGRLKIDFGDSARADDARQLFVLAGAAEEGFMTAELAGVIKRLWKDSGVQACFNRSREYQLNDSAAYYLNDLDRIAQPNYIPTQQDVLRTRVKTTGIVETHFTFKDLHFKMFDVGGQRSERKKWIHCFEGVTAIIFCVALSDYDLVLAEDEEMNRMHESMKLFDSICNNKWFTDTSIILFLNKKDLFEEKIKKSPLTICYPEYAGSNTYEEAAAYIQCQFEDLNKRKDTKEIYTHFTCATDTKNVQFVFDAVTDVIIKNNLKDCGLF
Pyruvate kinase PKM (Homo sapiens), sequence (P14618 whole entry, looked up): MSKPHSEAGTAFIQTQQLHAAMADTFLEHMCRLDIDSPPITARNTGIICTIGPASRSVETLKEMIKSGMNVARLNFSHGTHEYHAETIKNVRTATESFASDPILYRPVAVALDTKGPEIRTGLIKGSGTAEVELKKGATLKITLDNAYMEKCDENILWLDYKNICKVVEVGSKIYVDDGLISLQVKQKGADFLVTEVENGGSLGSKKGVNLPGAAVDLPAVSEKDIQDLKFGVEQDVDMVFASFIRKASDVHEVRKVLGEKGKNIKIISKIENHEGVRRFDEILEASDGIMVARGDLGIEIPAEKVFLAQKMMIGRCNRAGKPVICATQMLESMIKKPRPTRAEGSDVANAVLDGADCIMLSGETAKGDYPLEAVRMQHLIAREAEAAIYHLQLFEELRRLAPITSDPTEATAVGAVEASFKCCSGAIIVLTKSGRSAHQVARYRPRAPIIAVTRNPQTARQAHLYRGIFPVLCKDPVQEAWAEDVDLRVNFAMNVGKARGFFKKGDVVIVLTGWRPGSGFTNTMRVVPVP
Muscarinic acetylcholine receptor M1 (Rattus norvegicus), sequence (P08482 whole entry, looked up): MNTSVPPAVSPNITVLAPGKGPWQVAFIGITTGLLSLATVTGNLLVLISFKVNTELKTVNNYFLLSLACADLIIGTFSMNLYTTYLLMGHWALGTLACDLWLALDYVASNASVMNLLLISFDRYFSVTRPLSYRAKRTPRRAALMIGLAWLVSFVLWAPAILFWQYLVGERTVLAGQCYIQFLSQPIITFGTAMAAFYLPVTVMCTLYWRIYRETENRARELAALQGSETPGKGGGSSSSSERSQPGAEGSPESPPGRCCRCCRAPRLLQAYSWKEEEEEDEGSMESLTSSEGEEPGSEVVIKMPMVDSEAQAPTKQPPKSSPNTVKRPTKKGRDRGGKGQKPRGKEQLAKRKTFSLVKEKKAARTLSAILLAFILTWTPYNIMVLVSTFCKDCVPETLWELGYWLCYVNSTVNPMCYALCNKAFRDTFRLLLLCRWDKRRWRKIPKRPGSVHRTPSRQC
Pyruvate kinase (Leishmania mexicana), sequence (Q27686 2-499 E452W): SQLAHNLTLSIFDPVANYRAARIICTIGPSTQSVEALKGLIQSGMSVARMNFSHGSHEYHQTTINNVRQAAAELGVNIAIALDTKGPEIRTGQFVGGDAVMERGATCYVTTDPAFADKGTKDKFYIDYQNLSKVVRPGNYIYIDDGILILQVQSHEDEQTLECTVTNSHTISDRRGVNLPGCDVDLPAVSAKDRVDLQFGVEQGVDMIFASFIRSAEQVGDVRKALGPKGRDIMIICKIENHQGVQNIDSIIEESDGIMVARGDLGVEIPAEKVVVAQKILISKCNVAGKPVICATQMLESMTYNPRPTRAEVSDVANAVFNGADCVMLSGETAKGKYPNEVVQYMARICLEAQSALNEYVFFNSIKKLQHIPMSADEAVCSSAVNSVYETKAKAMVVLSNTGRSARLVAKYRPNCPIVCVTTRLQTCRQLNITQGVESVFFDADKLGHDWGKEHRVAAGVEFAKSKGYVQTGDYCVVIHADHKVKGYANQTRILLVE

COC1=C(C)C(=O)c2c(c(COC(N)=O)c3n2C[C@@H]2[C@@H]3N2C)C1=O (stereo not given in full)
active: Potency [6] 1.58 µM
inactive: Potency [1] > 11.4 µM | Potency [2] > 46 µM | Potency [3] > 9.22 µM | activity change, negative = inhibition [4] -0.1% [at 11.4 µM] | outcome [5]

O=C1C[C@@H]2OCC=C3CN4CC[C@]56c7ccccc7N1[C@@H]5[C@@H]2[C@H]3C[C@H]46 (tested in a mixture with another compound)
inactive: Potency [1] > 11.4 µM | activity change, negative = inhibition [7] 5.95% | outcome [5]

C[C@H](c1ccccc1)N1CCN([C@@H](C)c2ccccc2)CC1
inactive: Potency [1] > 11.4 µM | activity change, negative = inhibition [7] -6.57% | activity, negative = inhibition [8] -0.496% | Potency [2] > 46 µM | activity change, negative = inhibition [4] 1.95% [at 11.4 µM] | outcome [5]
active: Potency [6] 0.0631 µM

C[C@@H]1O[C@H]1P(=O)(O)O
inactive: activity change, negative = inhibition [7] 0.559% [at 38 µM] | Potency [9] | activity change, negative = inhibition [10] 6.57% [at 38 µM] | activity, negative = inhibition [8] 22.2% [at 38 µM] | Potency [2] > 46 µM | Potency [3] > 46 µM | Potency [4] | outcome [5] | outcome [11] | Potency [12] | outcome [13] | Potency [14] | outcome [15] | outcome [16]

N[C@@H](Cc1cc(Br)c(O)c(Br)c1)C(=O)O
inactive: Potency [1] > 11.4 µM | activity change, negative = inhibition [7] -11.9% | activity, negative = inhibition [8] 5.31% | Potency [2] > 46 µM | activity change, negative = inhibition [4] 1.55% [at 11.4 µM] | outcome [5]

CC(C)=C[C@H]1[C@@H](C(=O)OCc2cc3c(cc2Cl)OCO3)C1(C)C
inactive: Potency [1] > 11.4 µM | activity change, negative = inhibition [7] -2.25% | activity, negative = inhibition [8] 0.513% | Potency [2] > 46 µM | Potency [3] > 9.22 µM | outcome [5] | activity change, positive = activation [18] -75% [at 11.4 µM]
active: Potency [17] 0.316 µM | Potency [19] 1.58 µM

COc1ccc2c3c1O[C@@H]1C(=O)CC[C@@]4(O)[C@@H](C2)N(CC2CC2)CC[C@]314
active: Potency [6] 5.01 µM
inactive: activity change, negative = inhibition [7] -5.48% [at 38 µM] | Potency [9] | activity change, negative = inhibition [10] -9.4% [at 38 µM] | activity, negative = inhibition [8] 4.82% [at 38 µM] | Potency [2] > 46 µM | Potency [3] > 46 µM | Potency [4] | outcome [5] | outcome [11] | Potency [18] | outcome [13] | Potency [14] | outcome [15] | outcome [16]

From PubChem BioAssay (NCATS)
